{
  "source": "PubChem BioAssay (EPA / NIEHS)",
  "note": "Inconclusive results are not listed. Calls of active or inactive are those of the source. How the source made its calls, unless noted: active means hit-call score of the fitted dose curve at least 0.9, where 1 is the maximum; inactive means score below 0.9.",
  "data": [
    {"assay": "CCTE_Harrill_HTTr_CellCount_MCF7: CCTE's Cell Proliferation Assessment for the High-Throughput Transcriptomics (HTTr) Platform, Harrill Lab (AID 2284012; active means hit-call score of the fitted dose curve at least 0.9, where 1 is the maximum;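 further: cells exposed to compound for six hours; intended direction is loss of nuclei count meaning fewer cells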)", "how_it_was_run": "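MCF7 cells exposed 6 hours to an eight-point dilution series; Hoechst-stained nuclei counted by high-content imaging. Bidirectional curve fitting against DMSO baseline.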", "values": [
      {"smiles": "CCCCCCCCCCCCN=C(N)N", "outcome": "inactive"},
      {"smiles": "COc1cccc2c1cc([N+](=O)[O-])c1c(C(=O)O)cc3c(c12)OCO3", "outcome": "inactive"},
      {"smiles": "CNC(=O)ON=C(CSC)C(C)(C)C", "outcome": "inactive"}
    ]},
    {"assay": "CCTE_Shafer_MEA_dev_firing_rate_mean: CCTE's Neural Network Formation Assay for Mean Firing Rate, Shafer Lab (AID 2284031);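 on AC50: curve fitted for loss of firing so AC50 reflects decreased mean firing rate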", "how_it_was_run": "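Primary rat cortical neurons on 48-well MEA plates, exposed from plating day 0 with dosing renewed on DIV 5 and 9. Mean well firing rate over active electrodes, recorded days 5, 7, 9, 12, summarised as trapezoidal AUC.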", "values": [
      {"smiles": "CCC1(c2ccccc2)C(=O)NC(=O)NC1=O", "outcome": "inactive"},
      {"smiles": "c1ccc2c(c1)cc1ccc3cccc4ccc2c1c34", "outcome": "inactive"},
      {"smiles": "CCC[CH2][Sn]([CH2]CCC)([CH2]CCC)[O][Sn]([CH2]CCC)([CH2]CCC)[CH2]CCC", "AC50": "24.5 nM (active)"}
    ]},
    {"assay": "CCTE_Shafer_MEA_dev_per_burst_spike_percent: CCTE's Neural Network Formation Assay for Percent of Spikes in a Burst, Shafer Lab (AID 2284032);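 on AC50: fitted as a decrease in burst spike percentage below DMSO baseline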", "how_it_was_run": "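Rat primary cortical neurons on 16-electrode MEA wells, dosed from plating day 0 for 12 days with renewal on DIV 5 and 9; spikes-in-bursts percentage averaged over bursting electrodes, collapsed as AUC across days 5, 7, 9, 12; loss direction versus DMSO.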", "values": [
      {"smiles": "CCC1(c2ccccc2)C(=O)NC(=O)NC1=O", "outcome": "inactive"},
      {"smiles": "c1ccc2c(c1)cc1ccc3cccc4ccc2c1c34", "outcome": "inactive"},
      {"smiles": "CCC[CH2][Sn]([CH2]CCC)([CH2]CCC)[O][Sn]([CH2]CCC)([CH2]CCC)[CH2]CCC", "AC50": "34.2 nM (active)"}
    ]},
    {"assay": "CCTE_Shafer_MEA_dev_burst_rate: CCTE's Neural Network Formation Assay for Burst Rate, Shafer Lab (AID 2284042);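 on AC50: potency for loss of burst rate below DMSO control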", "how_it_was_run": "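Rat primary cortical cultures on PEI/laminin MEA; compound from plating, re-dosed at DIV 5, 9 media change. Single-electrode bursts/recording length, well mean of active electrodes; AUC over DIV 5–12 recordings; loss-of-signal vs DMSO.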", "values": [
      {"smiles": "CCC1(c2ccccc2)C(=O)NC(=O)NC1=O", "outcome": "inactive"},
      {"smiles": "c1ccc2c(c1)cc1ccc3cccc4ccc2c1c34", "outcome": "inactive"},
      {"smiles": "CCC[CH2][Sn]([CH2]CCC)([CH2]CCC)[O][Sn]([CH2]CCC)([CH2]CCC)[CH2]CCC", "AC50": "29.1 nM (active)"}
    ]}
  ]
}
